Measurements as given in PubChem BioAssay (EPA / NIEHS).
Active and inactive are the calls of the source. How the source made its calls: active means hit-call score of the fitted dose curve at least 0.9, where 1 is the maximum; inactive means score below 0.9.

The molecules below were run on Cellular tumor antigen p53 (Homo sapiens) (UniProt P04637) (assay: LTEA_HepaRG_TP53: Life Technologies and Expression Analysis (LTEA) Assay for Tumor Protein P53 (TP53) using HepaRG (AID 2283537)). Conditions: mRNA level, 48 h; actives raise or lower the signal.
Experimental: LTEA_HepaRG is a cell based, multiplexed-readout assay that uses HepaRG, a human liver cell line, with measurements taken at 48 hours after chemical dosing on a 96-well plate.LTEA_HepaRG_TP53 is one of 102 assay component(s) measured in the LTEA HepaRG cell culture assay. It is a marker of Oxidative Stress.Data from the assay component LTEA_HepaRG_TP53 was analyzed into 1 endpoint. This assay endpoint, LTEA_HepaRG_TP53, was analyzed with bidirectional fitting relative to DMSO as the negative control and baseline of activity. Using a type of inducible reporter, measures of mRNA induction for gain or loss-of-signal activity can be used to understand regulation of transcription factor activity. To generalize the intended target to other relatable targets, this assay endpoint is annotated to the dna binding intended target family, where the subfamily is tumor suppressor.
A total of 1060 chemcials from the ToxCast library were tested in eight-point concentration-response experiments. Cell culture and cytotoxicity assays were conducted at Thermo Fisher Scientific's Custom Services facility (Madison, WI). A single lot of human HepaRG cells (Thermo Fisher Scientific, Frederick, MD) was used for the cell culture experiments. 96-well format collagen type I coated plates of human HepaRG cells were prepared using established methods. Briefly, cryopreserved HepaRG cells were thawed, plated at a density of approximately 100,000 cells/well in HepaRG Thaw, Plate, and General Purpose media (HPRG770, Thermo Fisher Scientific), and incubated for 48 hours. 0.5% DMSO was selected as vehicle control to balance the requisite need of DMSO in HepaRG cultures to maintain differentiation (for example, baseline metabolism, proportions of hepatocytes vs. cholangiocytes), while enabling further hepatic receptor pathway activation (for example, PXR and CAR) in response to chemical exposure. 48 hours after plating, the culture medium was replaced with HepaRG Serum-Free Incudtion Media. Cells were exposed to each test chemical in duplicate and maintained in CO2 incubators for another 48 hours. Chemical plates were thawed to room temperature and 200x concentrations of treatment groups were prepared. 8-point conentration-reponse curves were made with the highest exposure at 100 uM, followed by half-log dilutions, all in 0.5% DMSO. Each test plate contained variouse controls, induction positive controls (1mM phenobarbital), cytotoxicity positive controls ([…] aflatoxin B1), vehicle controls (0.5% DMSO), and total lysis controls (0.5% DMSO). Cell morphology images were taken using an Essen IncuCyte FLR automated microscope, with six 96-well plates imaged in about 24 minutes. Images were captured and exported and JPEG files. Spent culture media was transfered to black-well plates for the LDH assay, and remaining media was sorted at -80 C for later use. Cells were treated with RLT buffer and frozen until shipped for gene expression analysis. Total RNA was isolated from the cell suspension in 75 uL of Buffer RLT (Qiagen, Germantown, MD 20874) by Quintiles/Expression Analysis (Durham, NC) using a custom isolation procedure. Total RNA from each plate well was transferred to a preamplification plate. Fluidigm's 96.96 Dynamic ArrayTM (Fluidigm, Amsterdam, the Netherlands) technology was used for gene expression analyses by quantitative reverse transcription polymerase chain reaction (qRT-PCR, performed by Quintiles/Expression Analysis, Durham, NC)89. Standard TaqManTM Assays (Applied Biosystems/ThermoFisher Scientific, Foster City, CA) were used to assess the expression of 93 genes selected based on their selectivity and sensitivity to important hepatic receptors known to be modulated by environmental chemicals; importance in human hepatocyte functionality; and hepatotoxicity. […]

Cellular tumor antigen p53 (Homo sapiens), sequence (P04637 whole entry, looked up): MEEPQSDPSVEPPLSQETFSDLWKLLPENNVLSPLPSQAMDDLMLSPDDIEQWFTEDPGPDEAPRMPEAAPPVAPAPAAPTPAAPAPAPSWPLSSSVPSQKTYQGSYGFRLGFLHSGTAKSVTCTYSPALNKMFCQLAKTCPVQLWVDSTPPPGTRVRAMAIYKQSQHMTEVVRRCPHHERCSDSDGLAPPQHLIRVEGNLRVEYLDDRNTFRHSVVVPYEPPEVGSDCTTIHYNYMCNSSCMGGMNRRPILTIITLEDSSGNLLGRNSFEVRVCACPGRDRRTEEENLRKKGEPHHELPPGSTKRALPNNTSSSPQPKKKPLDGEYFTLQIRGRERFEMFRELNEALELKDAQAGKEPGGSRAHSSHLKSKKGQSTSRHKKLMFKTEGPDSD

| SMILES | outcome | AC50 |
| --- | --- | --- |
| CC1(C)NC(=O)NC1=O | inactive |  |
| CCNc1cccc(C)c1 | inactive |  |
| NS(=O)(=O)c1cc2c(cc1Cl)NCNS2(=O)=O | inactive |  |
| c1cc(-c2ccncc2)ccn1 | inactive |  |
| Cc1cc(=O)[nH]c(=S)[nH]1 | inactive |  |
| C[C@]12C=CC(=O)C=C1CC[C@@H]1[C@@H]2C(=O)C[C@@]2(C)[C@H]1CC[C@]2(O)C(=O)CO | inactive |  |
| O=C(N[C@@H](Cc1ccccc1)[C@@H](O)C(=O)N1C[C@@H](O)[C@@H](O)C1)c1cc2cc(Cl)ccc2[nH]1 |  | 50 µM (active) |
| CCCCCCCC=O | inactive |  |
| CCOC(=O)C(C)(C)Oc1ccc(Cl)cc1 | inactive |  |
| Cc1cccc(Nc2cc(Cl)nc(SCC(=O)O)n2)c1C | inactive |  |
| COc1cc(C=O)ccc1O | inactive |  |
| COc1cc(S(=O)(=O)O)c(C)cc1N=Nc1c(O)ccc2cc(S(=O)(=O)O)ccc12 | inactive |  |
| CCCCCCCCCCCCCO | inactive |  |
| O=C(OCCCCCOC(=O)c1ccccc1)c1ccccc1 |  | 1.31 µM (active) |
| Cc1cc(NC(=O)C(=O)O)cc(C)c1Oc1ccc(O)c2c1CCC2 | inactive |  |
| Cc1oc(-c2ccccc2)nc1CCOc1cccc2c1ccn2CCC(=O)O |  | 80.1 µM (active) |
| CCCCCCCCCCCCCCCC | inactive |  |
| CCOC(=O)CCC(=O)OCC | inactive |  |
| CC(=O)C(C)=CC1C(C)=CCCC1(C)C (stereo not given) | inactive |  |
| O=c1[nH]cc(F)c(=O)[nH]1 | inactive |  |

| SMILES | outcome | AC50 |
| --- | --- | --- |
| CC1(C)CC(N=C=O)CC(C)(CN=C=O)C1 (stereo not given) | inactive |  |
| Oc1ccc2ccccc2c1N=Nc1ccccc1 | inactive |  |
| OC[C@@H](O)[C@@H](O)[C@H](O)[C@H](O)CO | inactive |  |
| CCCCCCCCCCO | inactive |  |
| CCCCCCC(=O)OCC | inactive |  |
| CCCCCCCCCCCC(=O)OC | inactive |  |
| Nc1ccc2c(c1)C(=O)c1ccccc1C2=O |  | 18.2 µM (active) |
| Cc1cccc([N+](=O)[O-])c1C | inactive |  |
| C1CCC(SSC2CCCCC2)CC1 | inactive |  |
| COc1ccc(C)cc1N | inactive |  |
| Cc1ccc(N(C)C)cc1 | inactive |  |
| CC(=O)OC/C=C(\C)CCC=C(C)C | inactive |  |
| Cc1nc(-c2ccc3c(c2)CCN(CCC2CCC(NC(=O)/C=C/c4ccc(F)cc4)CC2)CC3)no1 (stereo not given) | inactive |  |
| CCc1c(C(=O)NN2CCCCC2)nn(-c2ccc(Cl)cc2Cl)c1-c1ccc(Br)cc1 |  | 29.8 µM (active) |
| Cc1cccc(C)c1O | inactive |  |
| Cc1ccc(C)c(O)c1C | inactive |  |
| O=C(O)Cc1ccccc1Nc1c(Cl)cccc1Cl | inactive |  |
| Cc1ccc2ncccc2c1 | inactive |  |
| Clc1cc(Cl)c(Cl)cc1Cl | inactive |  |
| COc1ccc2c(c1)c(CC(=O)O)c(C)n2C(=O)c1ccc(Cl)cc1 | inactive |  |
